Experimental data published in the supplement of paper PMC8728848.
The sample as a whole holds a higher share of the strongest signals than the screen did.

Columns and labels:
Assay in all cases: glycan array binding signal (z-score within array); higher = stronger binding
Settings in all cases: glycan notation: IUPAC condensed, linker removed
Fuc(a1-2)Gal = biological target: Fuc(a1-2)Gal
In short: (§1)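 Columns mapping to the same glycan were averaged after glycan names were converted to IUPAC-condensed notation. The data come from 3228 arrays in the Consortium for Functional Glycomics database, limited to those with an available protein sequence. Binding is reported as a within-array Z-score averaged across arrays of one protein sequence and across linkers.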

[1] = biological target: Fuc(a1-2)Gal(b1-4)GlcNAc(b1-2)Man(a1-3)[Fuc(a1-2)Gal(b1-4)GlcNAc(b1-2)Man(a1-6)]Man(b1-4)GlcNAc(b1-4)GlcNAc
In short: as §1

[2] = biological target: Fuc(a1-2)[Gal(a1-3)]Gal(b1-3)GlcNAc
In short: as §1

[3] = biological target: Fuc(a1-2)[Gal(a1-3)]Gal(b1-4)GlcNAc
In short: as §1

[4] = biological target: Fuc(a1-2)[GalNAc(a1-3)]Gal
In short: as §1

[5] = biological target: Fuc(a1-2)[GalNAc(a1-3)]Gal(b1-4)GlcNAc(b1-2)Man
In short: as §1

[6] = biological target: Fuc(a1-2)[GalNAc(a1-3)]Gal(b1-4)GlcNAc(b1-2)Man(a1-3)[Fuc(a1-2)[GalNAc(a1-3)]Gal(b1-4)GlcNAc(b1-2)Man(a1-6)]Man(b1-4)GlcNAc(b1-4)GlcNAc
In short: as §1

[7] = biological target: Fuc(a1-2)[GalNAc(a1-3)]Gal(b1-4)GlcNAc(b1-3)GalNAc
In short: as §1

Fuc(a1-3)GlcNAc = biological target: Fuc(a1-3)GlcNAc
In short: as §1

[8] = biological target: Fuc(a1-3)[Gal(b1-4)]GlcNAc(b1-2)Man
In short: as §1

[9] = biological target: Fuc(a1-3)[GalNAc(b1-4)]GlcNAc
In short: as §1

[10] = biological target: Gal(a1-3)Gal(b1-3)[Fuc(a1-4)]GlcNAc(b1-2)Man(a1-3)[Gal(a1-3)Gal(b1-3)[Fuc(a1-4)]GlcNAc(b1-2)Man(a1-6)]Man(b1-4)GlcNAc(b1-4)GlcNAc
In short: as §1

[11] = biological target: Gal(a1-3)Gal(b1-4)[Fuc(a1-3)]GlcNAc(b1-2)Man(a1-3)[Gal(a1-3)Gal(b1-4)[Fuc(a1-3)]GlcNAc(b1-2)Man(a1-6)]Man(b1-4)GlcNAc(b1-4)GlcNAc
In short: as §1

[12] = biological target: Gal(a1-4)Gal(b1-3)GlcNAc(b1-2)Man(a1-3)[Gal(a1-4)Gal(b1-3)GlcNAc(b1-2)Man(a1-6)]Man(b1-4)GlcNAc(b1-4)GlcNAc
In short: as §1

[13] = biological target: Gal(a1-4)Gal(b1-4)GlcNAc(b1-3)Gal(b1-4)Glc
In short: as §1

Gal(b1-2)Gal = biological target: Gal(b1-2)Gal
In short: as §1

[14] = biological target: Gal(b1-3)GalNAc(b1-4)Gal(b1-4)Glc
In short: as §1

[15] = biological target: Gal(b1-3)GlcNAc(b1-2)[Gal(b1-3)GlcNAc(b1-6)]Man(a1-6)[Gal(b1-3)GlcNAc(b1-2)Man(a1-3)]Man(b1-4)GlcNAc(b1-4)GlcNAc
In short: as §1

Gal(b1-3)GlcNAc6S = biological target: Gal(b1-3)GlcNAc6S
In short: as §1

[16] = biological target: Gal(b1-4)GlcNAc(b1-2)Man(a1-3)[GlcNAc(b1-2)Man(a1-6)]Man(b1-4)GlcNAc(b1-4)GlcNAc
In short: as §1

[17] = biological target: Gal(b1-4)GlcNAc(b1-3)Gal(b1-4)GlcNAc(b1-3)Gal(b1-4)GlcNAc(b1-3)Gal(b1-4)GlcNAc(b1-2)[Gal(b1-4)GlcNAc(b1-3)Gal(b1-4)GlcNAc(b1-3)Gal(b1-4)GlcNAc(b1-3)Gal(b1-4)GlcNAc(b1-6)]Man(a1-6)[Gal(b1-4)GlcNAc(b1-3)Gal(b1-4)GlcNAc(b1-3)Gal(b1-4)GlcNAc(b1-3)Gal(b1-4)GlcNAc(b1-2)Man(a1-3)]Man(b1-4)GlcNAc(b1-4)[Fuc(a1-6)]GlcNAc
In short: as §1

[18] = biological target: Gal(b1-4)GlcNAc(b1-3)Gal(b1-4)GlcNAc(b1-3)Gal(b1-4)GlcNAc(b1-3)Gal(b1-4)GlcNAc(b1-3)Gal(b1-4)GlcNAc(b1-2)Man(a1-3)[Gal(b1-4)GlcNAc(b1-3)Gal(b1-4)GlcNAc(b1-3)Gal(b1-4)GlcNAc(b1-3)Gal(b1-4)GlcNAc(b1-3)Gal(b1-4)GlcNAc(b1-2)Man(a1-6)]Man(b1-4)GlcNAc(b1-4)GlcNAc
In short: as §1

[19] = biological target: Gal(b1-4)GlcNAc(b1-3)Gal(b1-4)GlcNAc(b1-3)Gal(b1-4)GlcNAc(b1-3)Gal(b1-4)GlcNAc(b1-3)Gal(b1-4)GlcNAc(b1-2)[Gal(b1-4)GlcNAc(b1-3)Gal(b1-4)GlcNAc(b1-3)Gal(b1-4)GlcNAc(b1-3)Gal(b1-4)GlcNAc(b1-3)Gal(b1-4)GlcNAc(b1-6)]Man(a1-6)[Gal(b1-4)GlcNAc(b1-3)Gal(b1-4)GlcNAc(b1-3)Gal(b1-4)GlcNAc(b1-3)Gal(b1-4)GlcNAc(b1-3)Gal(b1-4)GlcNAc(b1-2)Man(a1-3)]Man(b1-4)GlcNAc(b1-4)[Fuc(a1-6)]GlcNAc
In short: as §1

Gal4S(b1-4)GlcNAc = biological target: Gal4S(b1-4)GlcNAc
In short: as §1

Gal6S(b1-3)GlcNAc6S = biological target: Gal6S(b1-3)GlcNAc6S
In short: as §1

[20] = biological target: GalNAc(b1-4)GlcNAc(b1-3)GalNAc(b1-4)GlcNAc
In short: as §1

GlcA(b1-6)Gal = biological target: GlcA(b1-6)Gal
In short: as §1

[21] = biological target: GlcNAc(a1-4)Gal(b1-4)GlcNAc(b1-3)Gal(b1-4)GlcNAc(b1-3)Gal(b1-4)GlcNAc
In short: as §1

[22] = biological target: GlcNAc(a1-4)Gal(b1-4)GlcNAc(b1-3)Gal(b1-4)[Fuc(a1-3)]GlcNAc(b1-3)Gal(b1-4)[Fuc(a1-3)]GlcNAc
In short: as §1

[23] = biological target: GlcNAc(b1-3)Gal(b1-4)GlcNAc(b1-2)Man(a1-3)[GlcNAc(b1-3)Gal(b1-4)GlcNAc(b1-2)Man(a1-6)]Man(b1-4)GlcNAc(b1-4)GlcNAc
In short: as §1

[24] = biological target: GlcNAc(b1-3)Gal(b1-4)GlcNAc(b1-3)Gal(b1-4)GlcNAc(b1-3)Gal(b1-4)GlcNAc(b1-2)Man(a1-3)[GlcNAc(b1-3)Gal(b1-4)GlcNAc(b1-3)Gal(b1-4)GlcNAc(b1-3)Gal(b1-4)GlcNAc(b1-2)Man(a1-6)]Man(b1-4)GlcNAc(b1-4)[Fuc(a1-6)]GlcNAc
In short: as §1

[25] = biological target: GlcNAc(b1-3)Gal(b1-4)GlcNAc(b1-3)Gal(b1-4)GlcNAc(b1-3)Gal(b1-4)GlcNAc(b1-2)[GlcNAc(b1-3)Gal(b1-4)GlcNAc(b1-3)Gal(b1-4)GlcNAc(b1-3)Gal(b1-4)GlcNAc(b1-6)]Man(a1-6)[GlcNAc(b1-3)Gal(b1-4)GlcNAc(b1-3)Gal(b1-4)GlcNAc(b1-3)Gal(b1-4)GlcNAc(b1-2)Man(a1-3)]Man(b1-4)GlcNAc(b1-4)[Fuc(a1-6)]GlcNAc
In short: as §1

[26] = biological target: GlcNAc(b1-3)[GlcNAc(b1-4)][GlcNAc(b1-6)]GlcNAc
In short: as §1

Man(a1-3)[Man(a1-6)]Man = biological target: Man(a1-3)[Man(a1-6)]Man
In short: as §1

[27] = biological target: Neu5Ac(a2-3)Gal(b1-3)GlcNAc(b1-3)Gal(b1-3)GlcNAc
In short: as §1

[28] = biological target: Neu5Ac(a2-3)Gal(b1-3)[Fuc(a1-4)]GlcNAc
In short: as §1

[29] = biological target: Neu5Ac(a2-3)Gal(b1-3)[Neu5Ac(a2-6)]GalNAc
In short: as §1

[30] = biological target: Neu5Ac(a2-3)Gal(b1-4)GlcNAc
In short: as §1

[31] = biological target: Neu5Ac(a2-3)Gal(b1-4)GlcNAc(b1-2)Man
In short: as §1

[32] = biological target: Neu5Ac(a2-3)Gal(b1-4)GlcNAc(b1-3)Gal(b1-3)GlcNAc
In short: as §1

[33] = biological target: Neu5Ac(a2-3)Gal(b1-4)GlcNAc6S
In short: as §1

[34] = biological target: Neu5Ac(a2-3)Gal(b1-4)[Fuc(a1-3)]GlcNAc(b1-3)GalNAc
In short: as §1

[35] = biological target: Neu5Ac(a2-3)Gal(b1-4)[Fuc(a1-3)]GlcNAc6S
In short: as §1

[36] = biological target: Neu5Ac(a2-6)Gal(b1-4)GlcNAc(b1-2)Man(a1-6)[Gal(b1-4)GlcNAc(b1-2)Man(a1-3)]Man(b1-4)GlcNAc(b1-4)GlcNAc
In short: as §1

[37] = biological target: Neu5Ac(a2-6)Gal(b1-4)GlcNAc(b1-2)Man(a1-6)[GlcNAc(b1-2)Man(a1-3)]Man(b1-4)GlcNAc(b1-4)GlcNAc
In short: as §1

[38] = biological target: Neu5Ac(a2-6)Gal(b1-4)GlcNAc(b1-3)Gal(b1-4)GlcNAc(b1-3)Gal(b1-4)GlcNAc(b1-2)Man(a1-3)[Neu5Ac(a2-6)Gal(b1-4)GlcNAc(b1-3)Gal(b1-4)GlcNAc(b1-3)Gal(b1-4)GlcNAc(b1-2)Man(a1-6)]GalNAc
In short: as §1

[39] = biological target: Neu5Ac(a2-6)GlcNAc(b1-4)GlcNAc
In short: as §1

[40] = biological target: Neu5Ac(a2-8)Neu5Ac(a2-8)Neu5Ac(a2-3)[Gal(b1-3)GalNAc(b1-4)]Gal(b1-4)Glc
In short: as §1

Neu5Gc(a2-3)Gal(b1-4)Glc = biological target: Neu5Gc(a2-3)Gal(b1-4)Glc
In short: as §1

B1: RbmA (Vibrio cholerae), A0A2H4NFB8 (protein)
chain: MSNFKGSIMNKRHYYLASCLALLFSTASYAEVDCELQPVIEANLSLNQNQLASNGGYISSQLGIRNESCETVKFKYWLSIKGPEGIYFPAKAVVGVDTAQQESDALTDGRMLNVTRGFWVPEYMADGKYTVSLQVVAENGEVFKANQEFVKGGDLNSLPELNGLTIDIKNQFGINSVESTGGFVPFTIDLNNGREGEAKVEFWMTAVGPDGLIIPVHSREKWMIIAGNTFSKVRGINFDKSYPAGEYTINAQVVDIVSGERVEQLMTVVKK
- glycan array binding signal (z-score) (Fuc(a1-2)Gal): 0.097
- glycan array binding signal (z-score) [1]: 3.71
- glycan array binding signal (z-score) [2]: 1.13
- glycan array binding signal (z-score) [3]: -0.42
- glycan array binding signal (z-score) [4]: 0.428
- glycan array binding signal (z-score) [5]: -0.393
- glycan array binding signal (z-score) [6]: -0.735
- glycan array binding signal (z-score) [7]: 2.25
- glycan array binding signal (z-score) (Fuc(a1-3)GlcNAc): -0.597
- glycan array binding signal (z-score) [8]: -0.564
- glycan array binding signal (z-score) [9]: -0.002
- glycan array binding signal (z-score) [10]: -0.276
- glycan array binding signal (z-score) [11]: 0.837
- glycan array binding signal (z-score) [12]: 0.508
- glycan array binding signal (z-score) [13]: 0.028
- glycan array binding signal (z-score) (Gal(b1-2)Gal): -0.082
- glycan array binding signal (z-score) [14]: 0.503
- glycan array binding signal (z-score) [15]: -0.69
- glycan array binding signal (z-score) (Gal(b1-3)GlcNAc6S): -0.734
- glycan array binding signal (z-score) [16]: -0.515
- glycan array binding signal (z-score) [17]: 4.03
- glycan array binding signal (z-score) [18]: 5.93
- glycan array binding signal (z-score) [19]: 7.99
- glycan array binding signal (z-score) (Gal4S(b1-4)GlcNAc): 3.32
- glycan array binding signal (z-score) (Gal6S(b1-3)GlcNAc6S): -0.99
- glycan array binding signal (z-score) [20]: 2.09
- glycan array binding signal (z-score) (GlcA(b1-6)Gal): -0.721
- glycan array binding signal (z-score) [21]: 3.48
- glycan array binding signal (z-score) [22]: 4.35
- glycan array binding signal (z-score) [23]: -0.474
- glycan array binding signal (z-score) [24]: 3.92
- glycan array binding signal (z-score) [25]: 0.187
- glycan array binding signal (z-score) [26]: 0.095
- glycan array binding signal (z-score) (Man(a1-3)[Man(a1-6)]Man): 0.76
- glycan array binding signal (z-score) [27]: -0.516
- glycan array binding signal (z-score) [28]: -1.17
- glycan array binding signal (z-score) [29]: 0.382
- glycan array binding signal (z-score) [30]: -0.847
- glycan array binding signal (z-score) [31]: 3.52
- glycan array binding signal (z-score) [32]: -0.862
- glycan array binding signal (z-score) [33]: 3
- glycan array binding signal (z-score) [34]: 3.93
- glycan array binding signal (z-score) [35]: -0.009
- glycan array binding signal (z-score) [36]: -0.289
- glycan array binding signal (z-score) [37]: -0.799
- glycan array binding signal (z-score) [38]: 1.63
- glycan array binding signal (z-score) [39]: -0.396
- glycan array binding signal (z-score) [40]: -0.211
- glycan array binding signal (z-score) (Neu5Gc(a2-3)Gal(b1-4)Glc): 0.337
